Inconclusive results are not listed. Some compounds were tested as several samples or in several runs, with calls that do not always agree. Calls of active or inactive are those of the source. Rule for the calls: active = hit-call score of the fitted dose curve at least 0.9, where 1 is the maximum; inconclusive = response in the unintended direction; inactive = score below 0.9.

Read-out in the assay: xenobiotic metabolism (CYP1A1), CYP1A1 (gene 1543)
Put plainly: CLD_CYP1A1_24hr: CellzDirect (CLD) Gene Expression Assay for xenobiotic metabolism (CYP1A1) at 24 hours (AID 2283673). Here is the method:
CLD_24hr is a cell-based, multiplexed-readout assay that uses hepatocyte, a human liver primary cell, with measurements taken at 24 hours after chemical dosing in a 96-well plate.CLD_CYP1A1_24hr is one of 16 assay component(s) measured or calculated from the CLD_24hr assay. It is designed to make measurements of mRNA induction, a form of inducible reporter, as detected with chemiluminescence signals by Quantitative Nuclease Protection Assay (qNPA) technology.Data from the assay component CLD_CYP1A1_24hr was analyzed at the endpoint, CLD_CYP1A1_24hr, in the positive analysis fitting direction relative to DMSO as the negative control and baseline of activity. Using a type of inducible reporter, gain-of-signal activity can be used to understand changes in the reporter gene as they relate to the gene CYP1A1. Furthermore, this assay endpoint can be referred to as a primary readout. To generalize the intended target to other relatable targets, this assay endpoint is annotated to the cyp intended target family, where subfamily is xenobiotic metabolism.
Human hepatocyte cultures were treated daily for two consecutive days with fresh dosing solutions containing appropriate concentrations of the 320 ToxCast chemicals (chemical identities were blinded to CellzDirect and other ToxCast collaborators), vehicle control (0.2% DMSO), and positive control inducers as summarized in Table 1. Due to the large number of treatment groups and chemicals examined, the ToxCast chemicals were divided into two groups (spanning two independent cultures of hepatocytes from separate donor preparations (Hu778: ToxCast plates 1 and 2; Hu776: ToxCast plates 3 and 4). Each preparation of human hepatocyte cultures was treated with respective vehicle control, medium only control, set of six positive controls/reference chemicals for the five hepatic receptor pathways, and a subset of eight of the ToxCast chemicals (indoxacarb, pyrithiobac-sodium, norflurazon, cyhalofop-butyl, methomyl, thiram, acetochlor, and propiconazole). These replicate data, coupled with internal replicates designed within the blinded ToxCast chemical library, provided additional data to evaluate interindividual differences between hepatocyte preparations and their potential impact on chemical profiles.Cell morphology and integrity were evaluated using phase-contrast microscopy as an indicator of hepatocyte cell health (Tyson & Green, 1987). Cultures for each treatment group (i.e., media, vehicle [0.2% DMSO], positive control inducers [multiple concentrations], and the ToxCast chemicals [multiple concentrations]) were observed and cell morphology was assessed relative to vehicle control cultures at each harvest time point (0, 6, 24, or 48 h). […] Images were evaluated at the conclusion of the study to assess changes in cell integrity and account for the effects of chemical exposure on uncharacteristic changes in concentration-dependent gene expression profiles. The results from these determinations of apparent cytotoxicity were annotated (yes/no) alongside the corresponding qNPA data for reference.At the conclusion of each treatment period, hepatocyte cultures (96-well) were washed with 1 volume of HBSS, lysed by addition of 25 ul ArrayPlate lysis buffer (HTG, Tucson, AZ), and 70 ul/well of Denaturation Oil, denatured by incubation at 95C for 10 min, and frozen at approximately -70C until analysis by nuclease protection assay (qNPA) (Roberts et al., 2007). For qNPA analysis, cell lysates were thawed at 50C for approximately 30 min, qNPA probes were added, and samples were incubated at 95C for 10 min to begin the detection process by denaturing the target RNA, dissociating the duplexes and secondary structure hybridization. At the conclusion of the hybridization period, S1 nuclease reagent was added to each sample to digest all nonprotected nucleotides at 50C for 60-90 min. […]
On to `O=C(O)COc1nc(Cl)c(Cl)cc1Cl`, for which the compound was called inactive.

With `CCCC1COC(Cn2cncn2)(c2ccc(Cl)cc2Cl)O1` (stereo not given), the half-maximal activity concentration (AC50) was 6.46 µM (active).

`COc1cnc(OC)n2nc(NS(=O)(=O)c3c(OCC(F)F)cccc3C(F)(F)F)nc12`: the outcome was inactive.

Regarding `CCCCC(CC)COC(=O)c1ccccc1C(=O)OCC(CC)CCCC` (stereo not given), the outcome was inactive.

As to `OC(c1ccc(Cl)cc1)(c1cncnc1)c1ccccc1Cl` (stereo not given), the AC50 is 7.86 µM (active).

Regarding `CC(C)Oc1cc(-n2nc(C(C)(C)C)oc2=O)c(Cl)cc1Cl`, the AC50 is 4.05 µM (active).

Turning to `O=C(Nc1ccccc1)Nc1ccnc(Cl)c1`, the AC50 was 10.4 µM (active).

On to `COc1nc(NC(C)C)nc(NC(C)C)n1`, for which the AC50 is 3.47 µM (active).

As to `C=CCC1=C(C)C(OC(=O)C2C(C=C(C)C)C2(C)C)CC1=O` (stereo not given), the result was inactive.

`COC(=O)c1ccccc1C(=O)OC`: the call was inactive.

As to `CCOC(=O)CC(SP(=S)(OC)OC)C(=O)OCC` (stereo not given), the result was inactive.

For `O=C(O)c1nc(Cl)ccc1Cl`, the concentration at half-maximal activity (AC50) was 7.87 µM (active).

With `C=CCC1=C(C)[C@@H](OC(=O)[C@@H]2[C@@H](C=C(C)C)C2(C)C)CC1=O`, the compound was classed as inactive.

As for `CCCN(CCC)c1c([N+](=O)[O-])cc(S(N)(=O)=O)cc1[N+](=O)[O-]`, the half-maximal activity concentration (AC50) was 4.81 µM (active).

On to `N#Cc1nn(-c2c(Cl)cc(C(F)(F)F)cc2Cl)c(N)c1S(=O)C(F)(F)F` (stereo not given), for which the compound was classed as inactive.

With `COP(=S)(OC)Oc1nc(Cl)c(Cl)cc1Cl`, the AC50 is 3.97 µM (active).

For `CCCCNC(=O)n1c(NC(=O)OC)nc2ccccc21`, the AC50 is 20 µM (active).

As for `CC(Oc1ccc(Cl)cc1Cl)C(=O)O` (stereo not given), the compound was called inactive.

Turning to `COc1ccc(C(c2ccc(OC)cc2)C(Cl)(Cl)Cl)cc1`, the result was inactive.

Take `CC(C)(C)c1ccc(CSc2cnn(C(C)(C)C)c(=O)c2Cl)cc1`: the AC50 was 20 µM (active).

For the compound `COc1nc(C)nc(NC(=O)NS(=O)(=O)c2ccccc2Cl)n1`, the call was inactive.

For `CCOP(=S)(OCC)SCn1c(=O)oc2cc(Cl)ccc21`, the half-maximal activity concentration (AC50) is 5.28 µM (active).

Take `CCOc1cc(Oc2ccc(C(F)(F)F)cc2Cl)ccc1[N+](=O)[O-]`: the concentration at half-maximal activity (AC50) was 4.84 µM (active).

With `CNC(=S)S`, the compound was called inactive.

Take `CON(C)C(=O)Nc1ccc(Cl)c(Cl)c1`: the AC50 is 1.82 µM (active).

Turning to `COC(=O)C(C)Oc1ccc(Oc2ccc(Cl)cc2Cl)cc1` (stereo not given), the outcome was inactive.

With `Oc1ccccc1-c1ccccc1`, the half-maximal activity concentration (AC50) is 35.9 µM (active).

On to `CCNc1nc(Cl)nc(NCC)n1`, for which the AC50 was 5.56 µM (active).

In the case of `CCc1nn(C)c(C(=O)NCc2ccc(C(C)(C)C)cc2)c1Cl`, the AC50 is 7.44 µM (active).

With `Cc1cc(Cl)ccc1OCC(=O)O`, the compound was called inactive.

On to `CCNc1nc(Cl)nc(NC(C)C)n1`, for which the half-maximal activity concentration (AC50) was 4.27 µM (active).

`CN(C)C(=S)SSC(=S)N(C)C`: the concentration at half-maximal activity (AC50) is 35 µM (active).

For the compound `CC1=C(C(=O)Nc2ccccc2)SCCO1`, the half-maximal activity concentration (AC50) is 20 µM (active).

Take `N#CC(CCc1ccc(Cl)cc1)(Cn1cncn1)c1ccccc1` (stereo not given): the AC50 is 2.64 µM (active).

In the case of `CCOC(=O)C(Cl)Cc1cc(-n2nc(C)n(C(F)F)c2=O)c(F)cc1Cl` (stereo not given), the AC50 is 0.39 µM (active).

With `C#CCOS(=O)OC1CCCCC1Oc1ccc(C(C)(C)C)cc1` (stereo not given), the concentration at half-maximal activity (AC50) is 20 µM (active).

For `CC(C)C1(C)N=C(c2nc3ccccc3cc2C(=O)O)NC1=O` (stereo not given), the outcome was inactive.

For `CS/C(C)=N/OC(=O)N(C)SN(C)C(=O)O/N=C(\C)SC`, the outcome was inactive.

As for `COc1nc(C)nc(NC(=O)NS(=O)(=O)c2ccccc2CCC(F)(F)F)n1`, the compound was classed as inactive and the concentration at half-maximal activity (AC50) is 20 µM (active).

What is called AC50 is the concentration at which the activity in the assay is half-maximal.

The values are drawn from PubChem BioAssay (EPA / NIEHS).
